Compound activity from PubChem.
IEC-6 tox = IEC-6 cytotoxicity, counter-screen for KLF5 inhibitors; AID 1825; inhibition, % at 5 µM; luminescence viability; hit rate 0.78% among 290,000;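 also: 0% = plate median of test compound wells and 100% = cytotoxic reference compound wells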
BaF3 parental = parental Ba/F3 viability inhibition as JAK2V617F counter-screen; CellTiter-Glo ATP luminescence; inhibition, % at 5.6 µM; hit rate 1.1% among 220,000; AID 1486;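 active = inhibition above a per-campaign cutoff, the mean inhibition of all tested compounds plus 3 SD, cut at about 27% in these data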;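 also: 0% = DMSO wells and 100% = JAK Inhibitor I control wells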
Ba/F3 V617F tox = loss of viability in JAK2V617F-driven Ba/F3 cells; Ba/F3 EpoR-JAK2V617F viability, ATP luminescence; inhibition, % at 5.6 µM; hit rate 1.1% among 220,000; AID 1446;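 active = inhibition above the campaign mean plus 3 SD over all tested compounds, cut at about 24% in these data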;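 also: cytokine-independent growth of Ba/F3 cells driven by EpoR plus mutant JAK2; 0% = DMSO-treated cells and 100% = JAK inhibitor I control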
aSyn UTR inh = 5' untranslated region of α-synuclein, MLPCN primary screen | alpha-synuclein 5'UTR reporter, inhibitor activity | hit rate 0.82% among 300,000 | inhibition, % (tested at 7.5 µM) | AID 1813; in the data active = inhibition above about 60%; inconclusive = no clear call, values can overlap the other calls;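 also: H4 neuroglioblastoma cells stably carrying SNCA 5'UTR luciferase fusion; 0% = DMSO wells and 100% = positive control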
KLF5 inh = inhibitors of KLF5 expression. DLD-1 KLF5 promoter-luciferase reporter, luminescence. inhibition, % at 5 µM. hit rate 0.23% among 290,000. AID 1700;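 active = inhibition above a per-plate limit of that plate's mean compound inhibition plus 3 SD, cut at about 60% in these data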;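 also: 0% = DMSO wells and 100% = LY294002 at 200 µM; higher means less KLF5 promoter-driven luciferase light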
APP transl inh = APP translation inhibition; SH-SY5Y APP 5'UTR-luciferase reporter, luminescence; inhibition, % at 2 µM; hit rate 0.82% among 190,000;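 active = inhibition above a set limit, derived from the sample mean plus 3 SD, cut at about 45% in these data; inconclusive = one replicate passes the limit while the other fails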
IEC-6 cytotox cf = IEC-6 cytotoxicity, confirmation assay; shares compounds with IEC-6 tox; IEC-6 rat intestinal epithelial viability, luminescence; inhibition, % at 5 µM; hit rate 63% among 1,900;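 also: 0% = vehicle and 100% = reference cytotoxic drug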
The depositor's hits bear a star; ? = inconclusive; . = not tested or not shown. A selection: hits, their analogues and other compounds. The true share with any hit is near 2.2%. Rule as the data show it, unless noted: active = inhibition above about 22%; inactive = the rest.

SMILES	IEC-6 tox	BaF3 parental	Ba/F3 V617F tox	aSyn UTR inh	KLF5 inh	APP transl inh	IEC-6 cytotox cf
CCCC(=O)NC(c1ccco1)c1cc([N+](=O)[O-])c2cccnc2c1O (stereo unspecified)	-5	7	2	-15	-19	-7	.
COc1ccc(-n2cnnc2SCC(=O)Nc2cccnc2Cl)cc1	3	5	2	14	-11	-1	.
Cc1cc(C)cc(NS(=O)(=O)c2ccc3c(c2)c(=O)n(C)c(=O)n3C)c1	35*	67*	49*	?	33	15	33*
Cc1cccc(NC(=O)c2cc(-c3ccccn3)nc3ccccc23)c1C	-3	3	2	-34	-15	2	.
CC[n+]1ccccc1/C=C/c1ccc(N(C)C)cc1	22*	76*	99*	10	30	-2	23*
CC1CC(C)C[N+](=C2C=C(N3CCCC3)CC(C)(C)C2)C1 (stereo unspecified)	35*	72*	92*	-14	9	7	23*
Nc1cc(C(F)(F)F)ccc1-n1cccc1	0	7	5	-37	-26	-12	.
CCOCCCNC(=O)c1cc2c(=O)n(CC)c3ccccc3c2s1	22*	.	.	-80	-57	.	7
CCn1ncc(C2=NOC(C(=O)NCc3ccccc3)C2)c1C (stereo unspecified)	66*	78*	80*	26	52	72*	57*
CCOC(=O)Nc1nc(-c2ccccc2)c(C(=O)c2ccccc2)s1	86*	80*	80*	117*	55	94*	58*
O=C(c1cc(-c2ccccc2Cl)nc2ccc(Br)cc12)N1CCN(c2ccccn2)CC1	46*	.	.	23	10	.	6
COC1=C(N)C(=O)c2nc(-c3nc(C(=O)O)c(C)c(-c4ccc(OC)c(OC)c4O)c3N)ccc2C1=O	45*	71*	86*	.	-10	95*	101*
O=C(c1nc2ccc(Cl)cn2c1CN1CCC[C@H]1CO)N1CCCCCCC1	0	.	.	-4	-16	.	.
COc1cc(OC)cc(C(=O)N2CC(=O)Nc3ccccc32)c1	74*	.	.	31	52	.	56*
O=C(OCc1ccccc1)N1CCOCCOCCN(C(=O)OCc2ccccc2)CCOCCOCC1	1	3	-5	3	11	-4	.
Cc1ccc(Nc2cc(C)nn2-c2nc(C)cc(=O)[nH]2)cc1	101*	98*	100*	28	41	92*	101*
COc1ccc(C(=O)NC(=S)NCc2ccco2)cc1Br	9	.	.	-3	-12	.	.
O=C1CC(c2ccccc2)CC(O)=C1C=NCc1ccccc1Cl (stereo unspecified)	31*	29*	43*	-6	51	61*	30*
Cc1cccc(Nc2nc(Cl)ncc2F)c1C	2	.	.	-7	-19	.	.
CCN(CC)C(=O)CSc1nc2cc3c(cc2c(=O)n1CCCCCC(=O)NCc1ccc(OC)cc1)OCO3	2	8	4	-1	2	-9	.
Cc1ccc(-n2nc3c(N4CCC(C(=O)NCCc5ccccc5C)CC4)nnc(C)c3c2C)cc1	23*	.	.	72*	-2	.	34*
CC(C)C(=O)NCCCc1ccccc1	4	1	1	5	-4	1	.
COc1ccc(OC)c(/C=C/C(=O)N(C)CC(=O)Nc2ccc(C)cc2)c1	3	3	0	3	-17	8	.
Cc1[nH]n(C(N)=S)c(=O)c1N=Nc1cccc(C(F)(F)F)c1	2	.	.	-165	-139	.	.
CN(C)c1ccc(/C=C(/NC(=O)c2ccccc2)C(=O)N2CCCC2)cc1	-2	.	.	-29	-14	.	.
SMILES	IEC-6 tox	BaF3 parental	Ba/F3 V617F tox	aSyn UTR inh	KLF5 inh	APP transl inh	IEC-6 cytotox cf
NC(N)=Nc1ccc(N=C(N)N)cc1	97*	3	-3	-3	-9	.	98*
O=c1[nH]n(Cc2ccccc2)c(=O)c2ccccc12	31*	6	3	-68	-6	-3	38*
Clc1cccc2c1Sc1ccccc1CC2N1CCNCC1 (stereo unspecified)	23*	8	6	-1	1	2	9
CCOc1ccc(OCc2cccc(C(=O)N3CCCC3)c2)cc1	2	8	3	-4	-134	-117	.
O=[N+]([O-])c1c(Nc2ccc(O)cc2)cc(Cl)c2nonc12	101*	.	.	47	26	.	68*
Cc1ccc(S(=O)(=O)N2CCC(C(=O)OCC(=O)Nc3cc(S(C)(=O)=O)ccc3Cl)CC2)cc1C	-6	.	.	0	-19	.	.
COc1ccccc1-c1nnc(NC(=O)c2ccc(S(=O)(=O)N(C)CC3CCCO3)cc2)o1 (stereo unspecified)	12	.	.	20	49	.	.
O=c1[nH]c2ccccc2nc1NCc1ccccc1	9	.	.	-8	-25	.	.
CC(=O)/C(C#N)=C1\NC(=O)C(Cc2cc(Cl)ccc2Cl)S1 (stereo unspecified)	74*	5	-2	-2	24	.	47*
CCCc1cc(C(=O)N2CCCC(Cc3ccccc3C)(C(=O)OCC)C2)no1 (stereo unspecified)	-5	.	.	17	-2	.	.
